JMJD2A Tudor inh = qHTS Assay for Inhibitors of JMJD2A-Tudor Domain; AlphaScreen JMJD2A-Tudor / H3K4me3 peptide binding; AID 504339, 2011; 390,000 tested, 4.4% active; Lysine-specific demethylase 4A (Homo sapiens), O75164; Potency, µM (doses to about 114 µM), inactives show at the highest dose activity change, negative = inhibition, most hits filed as inhibitors; note: % is set by controls: 0 for no effect and ±100 for the full control effect; nearly all actives have a fitted effect of over 50% in size
GLS inhibitor = qHTS for Inhibitors of Glutaminase (GLS); GLS enzymatic activity, qHTS titration; Potency, µM (series often up to 45.5 µM), for inactives: at the highest dose activity change, negative = inhibition, usual class: inhibitors; 410,000 tested, 0.21% active; note: % is set by controls: 0 for no effect and ±100 for the full control effect
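hKGA in 45 mM KH2PO4 (pH 8.2), 0.02% Tween-20 with compound, then 1mM L-Glutamine (stock as added) plus glutamate oxidase/HRP/Amplex red coupling mix. Fluorescence read initially and after 30 min at RT; signal change reflects glutamate formation.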
BAZ2B inh = qHTS Assay for Inhibitors of BAZ2B; 360,000 tested, 4.4% active; Potency, µM (doses to about 114 µM), for the others: at the highest dose activity change, negative = inhibition, usual class: inhibitors; Bromodomain adjacent to zinc finger domain protein 2B (Homo sapiens), Q9UIF8; AlphaScreen BAZ2B-H3K14Ac peptide displacement; AID 504333, 2011; note: % is set by controls: 0 for no effect and ±100 for the full control effect; nearly all actives have a fitted effect of over 60% in size
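BAZ2B 50 nM plus b-H3(5-23)K14Ac 50 nM, PBS pH 7.4/0.01% Tween-20, 30 min RT; compound added (max 110 uM), 30 min RT; streptavidin donor/Ni-chelate acceptor beads 10 ug/mL final, 20 min dark; AlphaScreen read.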
HP1b binding inh = HTS for Inhibitors of HP1-beta Chromodomain Interactions with Methylated Histone Tails | Potency, µM (doses to about 114 µM), inactives show at the highest dose activity change, negative = inhibition, most hits filed as inhibitors | Chromobox protein homolog 1 (Homo sapiens), P83916 | AID 540317, 2011 | AlphaScreen HP1-beta / biotin-H3K9me3 peptide binding | 390,000 tested, 0.56% active; note: nearly all actives have a fitted effect of over 70% in size
Target sequence (P83916 whole entry, looked up): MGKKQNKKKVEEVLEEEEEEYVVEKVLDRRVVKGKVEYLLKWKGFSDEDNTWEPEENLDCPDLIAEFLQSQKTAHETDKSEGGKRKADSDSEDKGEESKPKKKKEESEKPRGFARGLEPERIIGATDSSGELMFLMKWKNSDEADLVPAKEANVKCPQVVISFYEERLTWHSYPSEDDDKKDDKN
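Compound inhibition of the preformed complex between 50 nM HP1-beta and 50 nM biotinylated H3K9me3 peptide was read by AlphaScreen. Buffer was PBS pH 7.4 with 0.01% Tween-20. Incubations ran 30 min at room temperature, with 10 ug/mL donor/acceptor beads.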
G9a inh = qHTS Assay for Inhibitors of Histone Lysine Methyltransferase G9a; Histone-lysine N-methyltransferase EHMT2 (Homo sapiens), Q96KQ7; G9a H3K9 monomethylation, AlphaScreen, 2 h; Potency, µM (top dose mostly 102 µM), without a hit: at the highest dose activity, negative = inhibition, hits mostly inhibitors; 350,000 tested, 8.8% active; note: % is set by controls: 0 for no effect and ±100 for the full control effect; nearly all actives have a fitted effect of over 75% in size
Target sequence (Q96KQ7 913-1193 limits assumed): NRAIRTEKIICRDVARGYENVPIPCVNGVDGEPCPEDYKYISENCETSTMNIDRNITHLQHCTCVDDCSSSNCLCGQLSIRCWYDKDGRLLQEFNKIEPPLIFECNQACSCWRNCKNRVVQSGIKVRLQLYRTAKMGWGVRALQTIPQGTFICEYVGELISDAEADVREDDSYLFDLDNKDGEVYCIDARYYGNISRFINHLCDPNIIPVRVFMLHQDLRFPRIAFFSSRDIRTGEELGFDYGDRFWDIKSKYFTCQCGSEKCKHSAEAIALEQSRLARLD
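Step 1: enzyme (final 20 nM) with compound, 15 min RT. Step 2: substrate peptide 500 nM and SAM 20 uM, 2 h RT. Step 3: anti-H3K9me1 antibody and AlphaScreen beads, 10 min, then plate read.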
Active calls of the source: *; ? = inconclusive; · = no result shown; [ ] = remark or other dose. Most compounds without a hit are left out; they make up all but 10% or so of the library. Calls come from the whole dose curve; as a rule, active = well fitted curve in the direction sought with a large enough effect; inconclusive = small, poorly fitted or top-dose-only effect, or another doubt; inactive = no such curve, though single readings can be large; an effect the other way counts as inactive or inconclusive. Potency is the fitted concentration of half-maximal effect.

SMILES | JMJD2A Tudor inh | GLS inhibitor | BAZ2B inh | HP1b binding inh | G9a inh
Cc1ccc(C(=O)Nc2ccc3oc(-c4ccc(C(C)(C)C)cc4)nc3c2)cc1 | -13% | 15% | 5% | 20% | 20%[59 µM]
CCCCn1c(N)c(N(CCOC)C(=O)c2ccc(N3C(=O)CCC3=O)cc2)c(=O)[nH]c1=O | -5% | 4% | -3% | 32% | 10%[0.501 µM]
COc1ccc(/C=C/C(=O)Nc2nc(-c3cccs3)ns2)cc1OC | 3% | 1% | -17% | 43% | 7%[59 µM]
Cc1ccc(S(=O)(=O)N(CC(=O)NCc2ccc(F)cc2)C(=O)N2CCN(C)CC2)cc1 | -14% | 7% | -4% | 11% | 12%
CCCc1cc(=O)[nH]c(SCC(=O)CSc2nc(CCC)cc(=O)[nH]2)n1 | 5% | 6% | -2% | 44% | 56µM*
CSc1ccc(C(=O)C2CCCN(Cc3cccn3-c3cccnc3)C2)cc1 (stereo not drawn) | 45µM* | -2% | ? | ? | ?
CC1CCCN(CCOCCOc2ccc(Br)cc2Cl)C1 (stereo not drawn) | 2.8µM* | 4% | ? | ? | 10µM*
CCOCCCNC(=S)N1CCN(c2nc(-c3ccccc3)cs2)CC1 | ? | 3% | 50µM* | -12% | ?
COc1ccc(OC)c(-c2csc(-c3c(N)c(C(=O)c4ccc(Cl)cc4)n4ccccc34)n2)c1 | -10% | 0% | 5% | 21% | 11%[59 µM]
COc1ccccc1NC(=O)Nc1ccccc1SC | -16% | -2% | -5% | 23% | 28%
Cc1ccc(S(=O)(=O)Nc2c(NC3CCCCC3)c3ccccc3oc2=O)cc1C | -13% | 45% | 0% | 13%[57 µM] | ·
Cc1ccc(NS(=O)(=O)c2ccc3c(c2)C(Cl)(Cl)C(=O)N3)cc1C | -31% | · | · | · | ·
CC(C)c1ccccc1NC(=O)CNCCOc1ccccc1F | 28µM* | 0% | 50µM* | ? | 21%
O=C(CC(c1ccc(F)cc1)c1ccco1)N1CCOCC1 (stereo not drawn) | -13% | -1% | 12% | 48% | -29%
CC1=NN(c2ccc(S(=O)(=O)O)cc2C)C(=O)C1 | 50µM* | 0% | 56µM* | 42% | 25µM*
CC(=O)N/C(=C\c1ccccc1)C(=O)OCc1cccc(S(=O)(=O)N(C)C)c1 | 5% | 1% | -2% | 27% | 37%[0.501 µM]
COc1cccc(CCC(=O)Nc2cc3c(cc2C(=O)O)OCCCO3)c1OC | -14% | 16% | -20% | 21% | 7.9µM*
O=c1ccc(-c2ccccc2)nn1Cc1ccc(F)cc1Cl | 24% | -4% | 40% | 122% | 82%
CCN(CCCNC(=O)c1[nH]c(C)c(C(C)=O)c1C)c1ccccc1 | ? | 75% | 50µM* | -18% | 14µM*
CN1C(=O)C(=O)/C(=C(/O)c2ccccc2)C1c1ccc([N+](=O)[O-])cc1 (stereo not drawn) | 0% | 6% | -9% | 46% | ·
COc1ccc(CNC(=O)CCNC(=O)N2CCn3c2nc2ccccc23)cc1 | 40µM* | 19% | -17%[57.1 µM] | 34% | 45µM*
Oc1ccc(Nc2nc(NCC3CCCO3)c3ccccc3n2)cc1 (stereo not drawn) | ? | 47% | ? | -21% | 50µM*
CN1CCN(c2ccc(C(=O)c3ccc(Br)cc3)cc2[N+](=O)[O-])CC1 | 22µM* | -1% | 40µM* | ? | 45µM*
CCc1ccc(Nc2nc3ccccc3c(=O)s2)cc1 | -1% | 5% | -2% | 39% | -5%[59 µM]
Cc1ccc2nc(Cc3ccc(N)cc3)[nH]c2c1 | -33% | 26% | 56µM* | 18% | 2%[0.501 µM]
Cc1cc(C)cc(NS(=O)(=O)c2ccc(-c3cc(C)no3)cc2)c1 | -2% | -3% | -13% | 54% | ?
NC1(C(=O)O)CSSC1 | 89µM* | 5% | · | ? | ·
